KB-V1 MDR tox – KB-V1 MDR subline cytotoxicity. KB-V1 MDR cells viability, CellTiter-Glo, 72 h. Potency, µM (series often up to 46.1 µM), most hits filed as cytotoxic. actives 3.4% (n = 400,000). AID 1347076; note: % is set by controls: 0 for no effect and ±100 for the full control effect; nearly all actives have a fitted effect of over 60% in size
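KB-V1, DMEM (no phenol red) + 10% FBS; cpd pin-transferred, titration series; 72 h, 37 degrees C; CellTiter-Glo, luminescence. Data normalized, curve-fit.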
HT1080NT lethal – kills 2HG-producing HT-1080-NT fibrosarcoma cells; actives 1.6% (n = 360,000); HT-1080-NT fibrosarcoma viability, CellTiter-Glo ATP luminescence, 48 h; Potency, µM (highest dose often 46.1 µM), for inactives: at the top dose activity, negative = less viability, most hits filed as cytotoxic;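 note: NT is the 2HG producing partner of a matched IDH1 knockdown line; 0% = DMSO-treated cells and -100% = media-only wells without cells; nearly all actives have a fitted effect of over 55% in size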
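A 48-hour cytotoxicity screen used HT-1080-NT cells plated 2 hours before compound delivery. ATP-based CellTiter-Glo luminescence measured viability, normalized to DMSO and no-cell controls.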
MCF10A rerep – inducers of DNA re-replication in MCF 10A breast cells; MCF 10A DNA re-replication, Hoechst nuclear intensity, 48 h; Potency, µM (doses to about 46.1 µM), inactives show at the top dose activity, positive = re-replication, actives largely listed as activators; actives 2.9% (n = 350,000); AID 624296; note: % of control where 0% means no effect; nearly all actives have a fitted effect of over 50% in size
HT1080 IDH1KD tx – toxicity to HT-1080 IDH1 knockdown cells (counter line); HT-1080 IDH1 knockdown viability, ATP luminescence, 48 h; Potency, µM (highest dose often 46.1 µM), without a hit: at the top dose activity, negative = toxicity, usual class: cytotoxic; actives 2% (n = 360,000); AID 686971;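 note: 0% = DMSO wells and -100% = cell-free medium wells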
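Luminescent ATP read-out (CellTiter-Glo, 10 min at room temperature) after 48 h compound exposure at 37 °C gave viability of IDH1-knockdown HT-1080 cells. Activity was normalised to DMSO and cell-free wells, then fitted as concentration-response curves.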
SW480 rereplic – DNA re-replication induction in SW480 cells | SW480 DNA re-replication, Hoechst DNA content imaging, 48 h | AID 624297 | actives 1.8% (n = 340,000) | Potency, µM (top dose mostly 46.1 µM), for inactives: top-dose re-replication activation, usual class: activators; note: % of control where 0% means no effect; nearly all actives have a fitted effect of over 55% in size
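Quantitative HTS format with DMSO vehicle controls; 48 hr drug incubation at 37 C, then 40 min Hoechst staining and scanning imager measurement at 405 nm excitation.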
KB-3-1 cytotox – KB-3-1 parental cell cytotoxicity; KB-3-1 viability, CellTiter-Glo ATP luminescence, 72 h; Potency, µM (top dose mostly 46.1 µM), most hits filed as cytotoxic; actives 1.4% (n = 400,000); AID 1347075; note: % is set by controls: 0 for no effect and ±100 for the full control effect; nearly all actives have a fitted effect of over 60% in size
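Parental KB-3-1 adenocarcinoma cells in phenol-red-free DMEM with 10% FBS were pin-treated with compounds at several concentrations, incubated 72 h at 37 °C, and viability read by CellTiter-Glo luminescence; concentration-effect curves were fitted after normalization.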
* marks the source's active call; other numbers are inactive results. Rows were chosen to be rich in hits. Some 7.9% of all compounds tested hit in one or more screens of this group. Calls come from the whole dose curve; as a rule, active = well fitted curve in the direction sought with a large enough effect; inconclusive = small, poorly fitted or top-dose-only effect, or another doubt; inactive = no such curve, though single readings can be large; an effect the other way counts as inactive or inconclusive. Potency is the fitted concentration of half-maximal effect.

`CC12CCC(=O)C=C1CCC1C2CCC2(C)C(O)CCC12` (stereo unspecified) gave KB-V1 MDR tox 4.1µM*, HT1080NT lethal 5%, MCF10A rerep 11%, HT1080 IDH1KD tx -3%, SW480 rereplic 1% and KB-3-1 cytotox inconclusive.
COc1cccc(NP(=O)(Oc2ccccc2)Oc2ccccc2)c1 was read as KB-V1 MDR tox inactive, HT1080NT lethal inconclusive, MCF10A rerep 3.3µM*, HT1080 IDH1KD tx inconclusive, SW480 rereplic 16µM* and KB-3-1 cytotox 5.8µM*.
`CCOC(=O)[C@]12Cc3cc(OC)ccc3[C@H]1N(C(C)C)C(=O)c1cc(OC)ccc12` gave KB-V1 MDR tox 6.5µM*, HT1080NT lethal 21µM*, HT1080 IDH1KD tx 21µM* and KB-3-1 cytotox 10µM*.
`CC(N)c1cccc(Cl)c1Cl` (stereo unspecified) gave HT1080NT lethal 7% and HT1080 IDH1KD tx 16%.
CCOC(=O)[C@]12Cc3c(cc(OC)c(OC)c3OC)[C@H]1N(C(C)C)C(=O)c1cc(OC)ccc12 was read as KB-V1 MDR tox 2.6µM*, HT1080NT lethal 15µM*, HT1080 IDH1KD tx 18µM* and KB-3-1 cytotox 4.1µM*.
For Cc1oc(-c2cccs2)nc1CSCC(=O)N1CCC2(CC1)OCCO2 the results were KB-V1 MDR tox 10µM*, HT1080NT lethal 2%, MCF10A rerep -8%, HT1080 IDH1KD tx -3%, SW480 rereplic -9% and KB-3-1 cytotox inactive.
Screening CN(C)c1ccc(N=O)cc1 returned KB-V1 MDR tox inconclusive and KB-3-1 cytotox inactive.
C#C[C@]1(O)CC[C@H]2[C@@H]3CCC4=CC(=O)CC[C@]4(C)[C@H]3CC[C@@]21C was read as KB-V1 MDR tox inactive, HT1080NT lethal 20%, MCF10A rerep 6%, HT1080 IDH1KD tx 2%, SW480 rereplic -6% and KB-3-1 cytotox inactive.
Screening C=C1C(=O)OC2CC3(C)OC3CCC(C)=CC(OC(C)=O)C12 (stereo unspecified) returned KB-V1 MDR tox inactive, HT1080NT lethal -17%, MCF10A rerep 5.2µM*, HT1080 IDH1KD tx 15µM*, SW480 rereplic 4% and KB-3-1 cytotox inconclusive.
Screening CCOC(=O)c1sc(/N=C/c2c(O)n(-c3cccc(C)c3)c(=O)[nH]c2=O)c(C#N)c1C returned KB-V1 MDR tox 21µM*, HT1080NT lethal 20%, MCF10A rerep inconclusive, HT1080 IDH1KD tx 8%, SW480 rereplic 2% and KB-3-1 cytotox inactive.
CCOC(=O)C1(c2ccccc2)CCN(CC(=O)Nc2cccc3ccccc23)CC1 was read as KB-V1 MDR tox 3.7µM*, HT1080NT lethal 2%, MCF10A rerep inconclusive, HT1080 IDH1KD tx -2%, SW480 rereplic 21µM* and KB-3-1 cytotox inactive.
Screening COc1ccc(C=C(C#N)c2ccc(OC)cc2)cc1 returned KB-V1 MDR tox inconclusive, HT1080NT lethal -1%, MCF10A rerep inconclusive, HT1080 IDH1KD tx -11%, SW480 rereplic inconclusive and KB-3-1 cytotox 18µM*.
Screening O=C(Nc1ccc2c(c1)OCO2)c1cccn(Cc2ccc(F)cc2)c1=O returned KB-V1 MDR tox inactive and KB-3-1 cytotox inactive.
Screening COC(=O)[C@@]1(Cc2ccccc2)[C@H]2C(=O)N(Cc3ccccc3)C(=O)[C@H]2[C@H]2CN=C(SCc3ccc(C#N)cc3)N21 returned KB-V1 MDR tox inactive, HT1080NT lethal 12%, MCF10A rerep 5%, HT1080 IDH1KD tx 4%, SW480 rereplic inconclusive and KB-3-1 cytotox inactive.
CCCCc1nn2c(=O)cc(COC(=O)Cc3ccccc3)nc2s1 was read as KB-V1 MDR tox inconclusive and KB-3-1 cytotox inactive.

Screening results as filed in PubChem BioAssay.
